# Experimental data from PMC7819943, “Rice protein-binding microarrays: a tool to detect cis-acting elements near promoter regions in rice”.
# The full ranking holds about 39,000 sequences; the median of “fluorescence intensity (a.u.)” is about 4,300, and the highest 2% start at about 39,000. Only a selection was taken, and the highest values are over-represented in it overall.
# Target: T1, OsSMF1 (Oryza sativa, UniProt Q6ZLB0 1-436)
# T1 sequence: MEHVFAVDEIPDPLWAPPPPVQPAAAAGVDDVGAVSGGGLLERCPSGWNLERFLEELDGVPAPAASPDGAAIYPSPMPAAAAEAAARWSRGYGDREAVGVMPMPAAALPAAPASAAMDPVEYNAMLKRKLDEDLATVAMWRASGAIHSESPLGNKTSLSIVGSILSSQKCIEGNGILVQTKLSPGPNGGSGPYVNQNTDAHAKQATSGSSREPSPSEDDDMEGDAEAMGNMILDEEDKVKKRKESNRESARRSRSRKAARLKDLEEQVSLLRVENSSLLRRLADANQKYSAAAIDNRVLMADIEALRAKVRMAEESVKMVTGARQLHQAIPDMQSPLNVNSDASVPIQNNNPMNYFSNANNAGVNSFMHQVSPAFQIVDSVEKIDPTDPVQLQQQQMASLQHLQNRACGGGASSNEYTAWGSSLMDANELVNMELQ
# Assay: protein-binding microarray (RPBM); PBS, 2% BSA, 51.3 ng/ul salmon testes DNA, 50 uM zinc acetate, 200 nM TF, 25 C, 1 h; high values mean tight binding
# Conditions: protein: recombinant; tags: N-terminal polyhistidine and DsRed monomer fusion (pET32a); chain copies: 2; label: CyDye5-dUTP incorporated in the synthesized complementary strand; 3' TTTTT single-stranded linker to array surface; dsDNA, one strand shown
# How it was run: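 The binding signal for each feature is its fluorescence intensity in arbitrary units. An Axon 4000B scanner was used to read a custom Agilent array that had been made double-stranded with Cy5-dUTP primer extension, blocked with 2% BSA, incubated at 25 °C for 1 h with 200 nM protein in PBS, 2% BSA, salmon testes DNA and 50 µM zinc acetate, and washed. The protein was an N-terminal polyhistidine–DsRed transcription factor fusion from E. coli BL21-CodonPlus, purified on Ni–NTA.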
row,Sequence,binding signal
1,GAAACTTTCCTACGCACAAACTTTCAACTTTTACGTCACACGGAGTCACCTAGTGCAG,3340 fluorescence intensity (a.u.)
2,GTGCGCGCGGTGCTTAGGCAGACGCGGCCCAGATCGGCGCCGGAGTCACCTAGTGCAG,40500 fluorescence intensity (a.u.)
3,TCCGGAGAGTTGACGCAGCGTCAACCGGGTCCGTCGTTCTCGGAGTCACCTAGTGCAG,3800 fluorescence intensity (a.u.)
4,CATGGTGCGGGCCAGCTCAGCTGTGCACGTGGCATGCCACCGGAGTCACCTAGTGCAG,17200 fluorescence intensity (a.u.)
5,ACGTGCTCAGTCATCATCCTCATGGCCGTTCCTTGCCGAACGGAGTCACCTAGTGCAG,6930 fluorescence intensity (a.u.)
6,AAAGTTTTGCATGCCGCTGTCGAAGTCGGCTTCCGCGTAGCGGAGTCACCTAGTGCAG,32300 fluorescence intensity (a.u.)
7,CATTTTCCAGGCCAAGCCAGCTCACATCACCAGAGCAACACGGAGTCACCTAGTGCAG,3720 fluorescence intensity (a.u.)
8,TTCTCCTCGGCCTCCATGTGCACGTCCATGTGGCGCATGGCGGAGTCACCTAGTGCAG,4220 fluorescence intensity (a.u.)
9,CTGACGAATATACAGGAGGGAACCGAATGGCGCGCAATTGCGGAGTCACCTAGTGCAG,21700 fluorescence intensity (a.u.)
10,CGACTCAAAGATAAATGATATGTCATCGGCACCTAGCCGACGGAGTCACCTAGTGCAG,4200 fluorescence intensity (a.u.)
11,ATTGACGCGCCTCGGTATTACCTCACTAGCTGCGTCATTGCGGAGTCACCTAGTGCAG,6460 fluorescence intensity (a.u.)
12,ACCGAGTCCACGGAGCAGTGAGAGAGCCAGGCAGCCAGTGCGGAGTCACCTAGTGCAG,3960 fluorescence intensity (a.u.)
13,ACACGGCCTATAAATATCTAACCATCCTTTGCCTGTCGAGCGGAGTCACCTAGTGCAG,4970 fluorescence intensity (a.u.)
14,GGCGGCGCCGACGACTCCGCGCCGCTCGGCCTCATCGTCGCGGAGTCACCTAGTGCAG,3190 fluorescence intensity (a.u.)
15,AAGATCTGTATGCCTCATGAGGGTTGGTGTGTAATACTCCCGGAGTCACCTAGTGCAG,3890 fluorescence intensity (a.u.)
16,ATGTTTGAGCATGCAGCAAAGACAGATCTAACACTCAAGCCGGAGTCACCTAGTGCAG,3970 fluorescence intensity (a.u.)
17,ATCCTTCATTATGTTAGAGTACCACATGGGAAGTCGAGACCGGAGTCACCTAGTGCAG,3750 fluorescence intensity (a.u.)
18,TACTATTAGGTATGTGGTATCCATAACCCTGACACATACCCGGAGTCACCTAGTGCAG,3600 fluorescence intensity (a.u.)
19,TGTTCTAACAATAGCATTTCTTGCATTTAACTATGTTCCTCGGAGTCACCTAGTGCAG,52900 fluorescence intensity (a.u.)
20,GCTGCTGCACCACGTCCTTCCTCTTCCTCGCCCCACCACCCGGAGTCACCTAGTGCAG,6380 fluorescence intensity (a.u.)
21,TGCAAGCAGCAAGCGTGTCACTACGTTTACATGACATGCACGGAGTCACCTAGTGCAG,47600 fluorescence intensity (a.u.)

row,Sequence,binding signal
1,CTAGAATGAGTGTTATGGCAGAGTGGTAGATGCTTGAAAACGGAGTCACCTAGTGCAG,29600 fluorescence intensity (a.u.)
2,GCCTAGCCAGGATCGCCGCCGGCGGCGCCGCCGAGTCACACGGAGTCACCTAGTGCAG,33100 fluorescence intensity (a.u.)
3,CTTAGTCGCCATTTTCTTCCCATATCCACGCGCCACGTGGCGGAGTCACCTAGTGCAG,25100 fluorescence intensity (a.u.)
4,TTAGGACCATAATATCTAATGTTACATGCCACGTACCAAACGGAGTCACCTAGTGCAG,7280 fluorescence intensity (a.u.)
5,ACTTTCACAAAACTATACACATATCACTTTTCAATAAATACGGAGTCACCTAGTGCAG,19900 fluorescence intensity (a.u.)
6,CCCATTGATGCTACAGAGAGTCCACGTCACCCTCGTCTGCCGGAGTCACCTAGTGCAG,42800 fluorescence intensity (a.u.)
7,GTATTGGAGCTCTACAGTTCGGTCTACTCCTCTCTGTTGCCGGAGTCACCTAGTGCAG,27500 fluorescence intensity (a.u.)
8,TACTTCTTCTAAATGCTATAGCCAGGGAATGCAAACGAGACGGAGTCACCTAGTGCAG,42000 fluorescence intensity (a.u.)
9,ACAAAATTTATTTCCAGGTGGCGTCTCCTCATTGGCCAGCCGGAGTCACCTAGTGCAG,4370 fluorescence intensity (a.u.)
10,TGAATCCACAGCCACGCCACGCGGCCCATGCCTACGCCTCCGGAGTCACCTAGTGCAG,4000 fluorescence intensity (a.u.)
11,GAGTGGAGAAGGCGCGCCACCGTCGCTAGAGCCGATGCTGCGGAGTCACCTAGTGCAG,47700 fluorescence intensity (a.u.)
12,TTGTTCTGTCGATCCATCGGTATCCTGGTCAATTGGCAAGCGGAGTCACCTAGTGCAG,3160 fluorescence intensity (a.u.)
13,ATCTACTGATTTACAACCTCCTTAATTAACAAGCACGGGTCGGAGTCACCTAGTGCAG,24600 fluorescence intensity (a.u.)
14,CGTCCAAATATTATTTCCTGCGCGTGGTTTACAAAAGAGGCGGAGTCACCTAGTGCAG,47300 fluorescence intensity (a.u.)
15,GAAGAGGGGAGGGAGCTCCAAAAGGGCGAGAAAGTAAGCGCGGAGTCACCTAGTGCAG,39400 fluorescence intensity (a.u.)
16,TATGAAATATCCCATCCTATCATAGATTATTATATTACGACGGAGTCACCTAGTGCAG,26400 fluorescence intensity (a.u.)
17,TTATGATGTAATTAGGCTCAAAAGATTCGTCTCGCAATTTCGGAGTCACCTAGTGCAG,44200 fluorescence intensity (a.u.)
18,GCCGCGCCGCGCCGTGGCGTGGCGTGGCGTGGCGCGGCCACGGAGTCACCTAGTGCAG,6530 fluorescence intensity (a.u.)
19,GGCGGCGGCGGAGAAGGAGAGGCCGCCCGCCGCGTGGCGCCGGAGTCACCTAGTGCAG,6420 fluorescence intensity (a.u.)
20,TGGGTGAGAGTTTGAACCCGAACATATGACACATCTATGTCGGAGTCACCTAGTGCAG,3270 fluorescence intensity (a.u.)
21,AAGAGCGTTTAAACAAGCTGTGGAGTCAGCAGATAGATTACGGAGTCACCTAGTGCAG,3940 fluorescence intensity (a.u.)
